This is an account of results in PubChem BioAssay (NCI).

Compounds without any hit were thinned out: in the full panel of roughly 83,000, 20% have a hit.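 Interpretation: 100, growth as untreated; towards 0, rising growth inhibition; 0, no net growth; 0 to -100, cell death. Compounds scoring below 10 were considered active.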 Activity calls are given as the source filed them.

This assay deals with PC-3 prostate. As to the kind of experiment: NCI-60 one-dose screen, 48 h (100 = growth as untreated, 0 = no growth, -100 = all killed). The conditions noted are these: 10 µM unless noted.
As for `Cc1ccc(NC(=O)c2ccc(CN3CCN(C)CC3)cc2)cc1Oc1ccc(-c2[nH]nc3ncnc(N)c23)cc1`, the growth is 84.5% (inactive).
For `CCCn1cnc2c(c1=N)C(c1ccc(Cl)cc1)c1sc3c(C)cccc3c1O2` (stereo not given), the growth was 6.9% (active).
In the case of `C=C(C=O)[C@@H]1CC[C@]2(C)[C@H](CC=C3[C@H]4[C@@H](C)[C@H](C)CC[C@]4(C(=O)OC)CC[C@]32C)[C@@]1(C)CCC#N` it was 9.4% (active); in that of `NC(N)=Nc1ccc(Oc2cccc(NC(N)=Nc3ccc(I)cc3F)c2)cn1`, 28.1% (inactive).
As for `Cc1occc1-c1nc2s/c(=C/c3ccc(-c4cc(C(F)(F)F)ccc4Cl)o3)c(=O)n2n1`, the growth was 97.7% (inactive).
For `C[C@H]1c2[nH]c3ccccc3c2C[C@H]2C(=O)N(CCCCCCC(=O)NO)CC(=O)N21` the value was 77.7% (inactive); for `COc1ccc(-c2cc(-c3ccc(Cl)cc3)c(C#N)c(=O)n2Cc2ccc(C(=O)O)cc2)cc1`, 68.9% (inactive); for `O=C1[C@H]2Cc3c([nH]c4ccccc34)[C@@H](c3ccc(Cl)cc3)N2C(=O)CN1C1CCN(Cc2ccccc2)CC1`, 30.4% (inactive).
In the case of `COc1cc(-c2nn(C(C)(C)C)cc2-c2ccnc(NCCCNS(=O)(=O)c3ccc(C)cc3)n2)ccc1Cl`, the growth is 58.1% (inactive).
In the case of `CCCCNNC(=O)c1ccc(-c2cccc(F)c2F)cc1` it was 45.9% (inactive); in that of `CC1(C)CC[C@]2(C(=O)N3CCOCC3)CC[C@]3(C)C(=CC[C@@H]4[C@@]5(C)C/C(=C/c6ccccn6)C(=O)C(C)(C)[C@@H]5CC[C@]43C)[C@@H]2C1`, 20.9% (inactive).
For `O=S(=O)(NCCNc1nccc(-n2cnc3ccccc32)n1)c1ccc(Br)cc1` the value was 93.8% (inactive); for `CC1(C)CC[C@]23CC[C@]4(C)[C@H](CC[C@@H]5[C@@]6(C)CCCN(CO)C(C)(C)[C@@H]6CC[C@]54C)[C@H]2[C@H]1OC3`, 73.6% (inactive).
For `O=C1[C@H]2Cc3c([nH]c4ccccc34)[C@@H](c3ccc(Br)cc3)N2C(=O)CN1C1CCN(CC2CCCCC2)CC1` the value was -52.3% (active); for `COc1ccc([C@H]2c3[nH]c4ccccc4c3C[C@H]3C(=O)N(C4CCN(Cc5c(Cl)cccc5Cl)CC4)CC(=O)N23)c(OC)c1`, 72.7% (inactive).
`NS(=O)(=O)c1ccc(Nc2nc(Nc3ccccc3)nc3nnc(SCC(=O)NC4CCCCC4)n23)cc1`: the growth is 98.5% (inactive).
In the case of `O=C(NNc1nc2cc(F)ccc2n2c(CN3CCC(O)C3)ccc12)c1cnccn1` (stereo not given), the growth is 25.2% (inactive).
For `CCN(CC)c1cn(-c2ccc(S(N)(=O)=O)cc2)nn1` the value was 101% (inactive).
For `O=[N+]([O-])c1cc(/C=N/Nc2nc(N/N=C/c3ccc(Cl)c([N+](=O)[O-])c3)nc(N3CCCCC3)n2)ccc1Cl`, the growth was 53.4% (inactive).
As to `CC(=O)Nc1cccc(Nc2nc(N[C@@H](C)c3ccccc3)c3ccccc3n2)c1`, the growth was 21.3% (inactive).
Consider `COc1ccc(COc2ccc(/C=C3\C(=O)Nc4ccccc43)cc2OC)cc1`, for which the growth was 95.8% (inactive).
In the case of `CCNC(=O)Oc1ccc(/C(=C(/C)c2ccccc2)c2ccc(OCCN3CCCCCC3)cc2)cc1`, the growth is 13.1% (inactive).
For the molecule `COc1cc(/C=N/NC(=O)c2cn(C3CC3)c3c(OC)c(N4CC5CCCNC5C4)c(F)cc3c2=O)ccc1O` (stereo not given), the growth was 45.1% (inactive).
Take `CC(C)c1ccc(NCc2cn(-c3ccc(C(=O)O)cc3)nc2-c2cc(C(F)(F)F)cc(C(F)(F)F)c2)cc1`: the growth was 70.4% (inactive).
`C[C@@H]1C[C@H]2C(=O)O[C@@H](C)C(NC(=O)[C@H](Cc3cc(F)cc(F)c3)NC(=O)Nc3ccc(Cl)cc3F)C(=O)N3CCC[C@H]3C(=O)N3CCCC[C@H]3C(=O)N[C@@H](CO)C(=O)N2C1` (stereo not given in full): the growth was 15.5% (inactive).
With `CC(=O)O[C@@H]1C(=O)N(c2cnccn2)[C@H]1c1ccccc1[N+](=O)[O-]`, the growth was 24.6% (inactive).
As to `C=C1CC[C@@H]2[C@]3(C)COC(c4ccccc4)O[C@@H]3CC[C@@]2(C)[C@@H]1C/C=C1/C(=O)OC[C@H]1O` (stereo not given in full), the growth was 82.4% (inactive).
Take `Nc1nc(-c2cccc([N+](=O)[O-])c2)c(N=Nc2cccc([N+](=O)[O-])c2)s1`: the growth is 74.7% (inactive).
As for `Nc1cc(F)ccc1NC(=O)c1ccc(NC(=O)C/C=C/c2cccnc2)cc1`, the growth was 36.6% (inactive).
Consider `CCc1nn2c(C)cc(C)nc2c1Cc1ccc(/C=C/CN2CCN(CCOCCOCCN3CCN(C/C=C/c4ccc(Cc5c(CC)nn6c(C)cc(C)nc56)cc4)CC3)CC2)cc1`, for which the growth is 24.8% (inactive).
